The full list was thinned out, with hits kept by preference.
HT1080 IDH1KD tx = kills HT-1080 cells with IDH1 knockdown | HT-1080 IDH1 knockdown viability, ATP luminescence, 48 h | AID 686971 | 2% of 360,000 active | Potency, µM (top dose mostly 46.1 µM), inactives show at the highest dose activity, negative = toxicity, usual class: cytotoxic;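 further: potency means the concentration at half of the fitted maximal effect; 0% = DMSO wells and -100% = cell-free medium wells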
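Using the IDH1-knockdown HT-1080 line run in the same batch and compound series as the NT line, viability after 48 h at 37 °C was determined by CellTiter-Glo luminescence and expressed as % activity.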
HT1080NT lethal = kills 2HG-producing HT-1080-NT fibrosarcoma cells; Potency, µM (doses to about 46.1 µM), for the others: at the highest dose activity, negative = less viability, actives largely listed as cytotoxic; 1.6% of 360,000 active; HT-1080-NT fibrosarcoma viability, CellTiter-Glo ATP luminescence, 48 h; AID 686970;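 further: NT is the 2HG producing partner of a matched IDH1 knockdown line; potency means the concentration at half of the fitted maximal effect; 0% = DMSO-treated cells and -100% = media-only wells without cells; nearly all actives have a fitted effect of over 55% in size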
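A 48-hour cytotoxicity screen used HT-1080-NT cells plated 2 hours before compound delivery. ATP-based CellTiter-Glo luminescence measured viability, normalized to DMSO and no-cell controls.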
DT40 TDP1 CPT = growth inhibition of DT40 Tdp1-/-;hTDP1 cells with camptothecin (screen for TDP1 inhibitors). AID 686979. Potency, µM (highest dose often 46.2 µM), for the others: at the highest dose activity change, negative = growth inhibition, hits mostly inhibitors. chicken DT40 Tdp1-/-;hTDP1 cells + 20 nM CPT, ATP luminescence, 48 h. 12% of 420,000 active; further: potency means the concentration at half of the fitted maximal effect; nearly all actives have a fitted effect of over 55% in size
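Chicken DT40 Tdp1-/- cells complemented with human TDP1, 400 cells/well, exposed to compounds plus 20 nM camptothecin for at least 48 h at 37 C; viability read as ATP content by CellTiter-Glo luminescence.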
TDP1 cell noCPT = qHTS for Inhibitors of human tyrosyl-DNA phosphodiesterase 1 (TDP1): qHTS in cells in absence of CPT. DT40 Tdp1-/- hTDP1 cells, no CPT, ATP luminescence, 48 h. Potency, µM (doses to about 46.2 µM), inactives show top-dose activity change, negative = growth inhibition, usual class: inhibitors. 15% of 420,000 active. AID 686978, 2013; further: potency means the concentration at half of the fitted maximal effect; nearly all actives have a fitted effect of over 55% in size
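Seeded 400 DT40-hTDP1 cells/well (vehicle DMSO, no 20 nM CPT); pinned compounds; ≥48 hr at 37 °C; CellTiter-Glo luminescence as viability measure.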
IL-1B inflam inh = inflammasome signaling inhibition, IL-1 beta readout; THP-1 LPS/ATP IL-1B secretion, AlphaLISA, 16 h; hits give low values; activity change, % at 57.5 µM; 4.7% of 360,000 active; AID 743279; in the data active means activity change below about -50%; inconclusive means mostly about -30% to -49%
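Secreted IL-1B measured by AlphaLISA bead assay after 16 h compound exposure of THP-1 cells; compounds (final up to 57.5 uM) added 1 h before LPS (250 ng/mL) and ATP (1.25 mM) stimulation; lower signal means less secretion.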
ALOX12 inh = inhibitors of human 12S-lipoxygenase ALOX12 | 1.1% of 580,000 active | Potency, µM (doses to about 108 µM), without a hit: top-dose activity change, negative = inhibition, usual class: inhibitors | purified 12hLO, xylenol orange hydroperoxide absorbance | P18054; further: potency means the concentration at half of the fitted maximal effect
Target sequence (P18054 whole entry, looked up): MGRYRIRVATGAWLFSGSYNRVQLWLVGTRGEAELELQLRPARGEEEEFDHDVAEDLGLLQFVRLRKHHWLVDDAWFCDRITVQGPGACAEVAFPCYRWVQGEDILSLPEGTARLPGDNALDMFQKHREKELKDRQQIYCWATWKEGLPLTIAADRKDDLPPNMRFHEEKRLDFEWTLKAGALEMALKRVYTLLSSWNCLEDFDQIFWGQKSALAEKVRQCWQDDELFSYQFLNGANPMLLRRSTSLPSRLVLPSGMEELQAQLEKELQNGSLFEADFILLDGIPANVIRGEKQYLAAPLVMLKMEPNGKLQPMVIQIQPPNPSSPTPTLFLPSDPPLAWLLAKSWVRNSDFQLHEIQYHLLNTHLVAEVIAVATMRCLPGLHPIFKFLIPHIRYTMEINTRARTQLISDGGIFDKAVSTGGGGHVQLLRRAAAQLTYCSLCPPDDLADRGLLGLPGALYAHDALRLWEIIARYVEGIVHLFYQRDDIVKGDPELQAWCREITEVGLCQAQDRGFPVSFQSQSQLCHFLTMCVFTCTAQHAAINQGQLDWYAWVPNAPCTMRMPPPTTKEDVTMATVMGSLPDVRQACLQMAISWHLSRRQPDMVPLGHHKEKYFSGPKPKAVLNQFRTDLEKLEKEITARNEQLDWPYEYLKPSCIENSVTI
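Purified human 12hLO at 150 nM in 25 mM Hepes, 0.01% Triton X-100, pH 7.0, preincubated 15 min at room temperature with compound. Reaction started with 40 uM arachidonic acid, 30 min at room temperature. Hydroperoxide measured by Fe-xylenol orange, 573/405 nm absorbance ratio.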
* marks the source's active call; other numbers are inactive results; [ ] = remark or other dose. Unless noted, the call rests on the fitted dose curve; in most records, active means well fitted curve in the direction sought with a large enough effect; inconclusive means small, poorly fitted or top-dose-only effect, or another doubt; inactive means no such curve, though single readings can be large; an effect the other way counts as inactive or inconclusive. Unless noted, on the % scale 0 is the no-effect control and ±100 the full control effect.

Screening C[C@H](O)c1onc(-c2ccc(F)cc2)c1C(=O)N1CCCCC1 returned ALOX12 inh -12%[176 µM].
For CC(C)C(CCNC1CCN(C)CC1)c1ccc(Cl)cc1 (stereo not drawn) the results were HT1080 IDH1KD tx inconclusive, HT1080NT lethal inconclusive, DT40 TDP1 CPT 4.6µM*, TDP1 cell noCPT 3.3µM*, IL-1B inflam inh -52* and ALOX12 inh inconclusive.
Screening Cc1ccc(NC(=O)CCc2ncc(-c3ccccc3F)o2)cc1 returned ALOX12 inh -25%.
O=[N+]([O-])c1cccc(-c2nc3ccc([N+](=O)[O-])cc3[nH]2)c1 was read as HT1080 IDH1KD tx 5%, HT1080NT lethal 5%, DT40 TDP1 CPT 10µM*, TDP1 cell noCPT 21µM*, IL-1B inflam inh -16 and ALOX12 inh 0%.
`Cc1cnc(NC(=O)c2[nH]c3c(c2C)C(=O)CCC3)s1` gave ALOX12 inh -11%.
`COc1ccc(NC(=O)Cn2nc(C)c3c(C)n(-c4ccccc4)nc3c2=O)cc1OC` gave DT40 TDP1 CPT -4%, TDP1 cell noCPT -25% and ALOX12 inh 0%.
For CN(Cc1ccccc1Cl)C(=O)C1CC(=O)N(c2ccc3c(c2)OCCO3)C1 (stereo not drawn) the results were HT1080 IDH1KD tx 0%, HT1080NT lethal -1%, DT40 TDP1 CPT inconclusive, TDP1 cell noCPT -22%, IL-1B inflam inh 0 and ALOX12 inh inconclusive.
Screening CCc1ccc(C(=O)c2cn(CC(=O)Nc3cc(OC)ccc3OC)c3nc(C)ccc3c2=O)cc1 returned DT40 TDP1 CPT inconclusive, TDP1 cell noCPT -67% and ALOX12 inh -11%.
`COc1ccccc1N1CCN(C(CNS(=O)(=O)c2ccccc2)c2cccnc2)CC1` (stereo not drawn) gave HT1080 IDH1KD tx -5%, HT1080NT lethal -2%, DT40 TDP1 CPT 23µM*, TDP1 cell noCPT 18µM* and IL-1B inflam inh 14.
For CC(C)N1C(=O)CO[C@H](c2ccc(NC(=O)c3ccccc3)cc2)[C@H]1CO the results were ALOX12 inh 52%[176 µM].
`Cc1ccc(C)c(OC(=O)c2ccc(CSc3ccc(Cl)cc3)cc2)c1` gave ALOX12 inh -21%.
CC(=O)Nc1ccc2c(=O)n(-c3ccccc3)sc2c1 was read as HT1080 IDH1KD tx inconclusive, HT1080NT lethal inconclusive, DT40 TDP1 CPT 2.6µM*, TDP1 cell noCPT 3.3µM*, IL-1B inflam inh -104* and ALOX12 inh 1µM*.
Screening CC1Cc2ccccc2N1S(=O)(=O)c1cccc(C(=O)N2CCN(c3ncccn3)CC2)c1 (stereo not drawn) returned HT1080 IDH1KD tx inconclusive, HT1080NT lethal -29%, DT40 TDP1 CPT inconclusive, TDP1 cell noCPT inconclusive, IL-1B inflam inh -66* and ALOX12 inh 6%.
For O=C(NCCCc1nc2ccccc2n1Cc1ccccc1Cl)C1CCCCC1 the results were DT40 TDP1 CPT 23µM*, TDP1 cell noCPT 18µM* and ALOX12 inh -30%.
CC(=O)Nc1ccccc1C(=O)N1CCN(C)CC1 was read as ALOX12 inh 130%.
Cc1ccc(C(=O)N2c3ccccc3OCC2C)cc1 (stereo not drawn) was read as HT1080 IDH1KD tx 1%, HT1080NT lethal 1%, DT40 TDP1 CPT -9%, TDP1 cell noCPT -13%, IL-1B inflam inh 0 and ALOX12 inh 0%.

Source: PubChem (National Center for Advancing Translational Sciences (NCATS))
